Calls of active or inactive are those of the source.

For 15 molecules, composite z-score and z-score results are on record in PubChem BioAssay.

For assay [1], the system named is PRMT1 (protein arginine N-methyltransferase 1). Description: PRMT1 binders on small-molecule microarrays, primary screen, biochemical, small-molecule microarray, 635 nm fluorescence (AID 1088).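 Further: binding of Prmt1 protein to compounds spotted on small-molecule microarray slides.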 The following applies: small-molecule microarray binding, higher = more signal.
A short description of assay [2]: yeast growth modulation, basal conditions, primary screen, YJM789 clinical isolate, OD600, 24 h (AID 1089).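 Further: growth of clinical yeast isolate S. cerevisiae YJM 789 seeded 1000 cells per well; test concentration not given here.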 Particulars: S. cerevisiae YJM789 growth, higher = more signal, called active from +8 up or from −8 down.
Assay [3] is described as follows: fission yeast growth modulation, primary screen, strain 972, OD600, 24 h, no modulator (AID 1090).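 Further: basal condition with compound alone and no growth modifier present; test concentration not given here.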 Particulars: S. pombe 972 growth, higher = more signal, called active from +8 up or from −8 down.
Assay [4] can be described thus: S. cerevisiae growth modulation with rapamycin, primary screen, strain BY4716, OD600, 96 h (AID 1091). Further: test concentration not given here. The following applies: higher = more signal, called active from +8 up or from −8 down.
The target in assay [5] is Torsin-1A-interacting protein 2 (Homo sapiens) (UniProt Q8NFQ8). Nature of the assay: LULL1 binders on small-molecule microarray, primary screen, cell lysate, human LULL1 lysate, 635/667 nm fluorescence (AID 1092).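 Further: probe is lysate of COS7 cells overexpressing human LULL1; score merges per-feature 667 nm fluorescence with signal-to-noise.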 Particulars: hLULL1 lysate binding, 635 nm fluorescence, higher = more signal.
A short description of assay [6]: E. coli growth modulation, two-sided OD650, primary screen, E. coli filamentation project, strain DRC41, 24 h (AID 1093).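 Further: MC1000 strain lacking acrAB efflux and sulA so SOS filamentation is blocked; test concentration not given here.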 Particulars: OD650, 24 h, higher = more signal, called active from +8 up or from −8 down.
The nature of assay [7]: small-molecule microarray binders of probe aLefty2, primary screen, biochemical, biotinylated probe, 635/667 nm fluorescence (AID 1094).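 Further: score merges spot fluorescence near 667 nm with spot signal-to-noise ratio.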 Particulars: higher = more signal.
In assay [8] the test system is Noggin (protein binding on small-molecule microarray). Description: Noggin binders on small-molecule microarray, primary screen, biochemical, 635/667 nm fluorescence (AID 1095).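 Further: score merges 667 nm feature fluorescence with signal to noise over triplicate slides.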 The following applies: 635 nm fluorescence, higher = more signal.
Assay [9] has as its target Neurogenic locus notch homolog protein 3 (Homo sapiens) (UniProt Q9UM47). Nature of the assay: NOTCH3 binders on small-molecule microarray, primary screen, biochemical, 635/667 nm fluorescence (AID 1096). Particulars: NOTCH3 binding, 635 nm fluorescence, higher = more signal.
A short description of assay [10]: small-molecule microarray binders of probe aEGFR, primary screen, biochemical, biotinylated probe, 635/667 nm fluorescence (AID 1097).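 Further: probe is a biotinylated anti-EGFR antibody binding compounds printed on slides; score combines fluorescence near 667 nm and signal to noise of each spot.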 Particulars: higher = more signal.

Neurogenic locus notch homolog protein 3 (Homo sapiens), sequence (Q9UM47 whole entry, looked up): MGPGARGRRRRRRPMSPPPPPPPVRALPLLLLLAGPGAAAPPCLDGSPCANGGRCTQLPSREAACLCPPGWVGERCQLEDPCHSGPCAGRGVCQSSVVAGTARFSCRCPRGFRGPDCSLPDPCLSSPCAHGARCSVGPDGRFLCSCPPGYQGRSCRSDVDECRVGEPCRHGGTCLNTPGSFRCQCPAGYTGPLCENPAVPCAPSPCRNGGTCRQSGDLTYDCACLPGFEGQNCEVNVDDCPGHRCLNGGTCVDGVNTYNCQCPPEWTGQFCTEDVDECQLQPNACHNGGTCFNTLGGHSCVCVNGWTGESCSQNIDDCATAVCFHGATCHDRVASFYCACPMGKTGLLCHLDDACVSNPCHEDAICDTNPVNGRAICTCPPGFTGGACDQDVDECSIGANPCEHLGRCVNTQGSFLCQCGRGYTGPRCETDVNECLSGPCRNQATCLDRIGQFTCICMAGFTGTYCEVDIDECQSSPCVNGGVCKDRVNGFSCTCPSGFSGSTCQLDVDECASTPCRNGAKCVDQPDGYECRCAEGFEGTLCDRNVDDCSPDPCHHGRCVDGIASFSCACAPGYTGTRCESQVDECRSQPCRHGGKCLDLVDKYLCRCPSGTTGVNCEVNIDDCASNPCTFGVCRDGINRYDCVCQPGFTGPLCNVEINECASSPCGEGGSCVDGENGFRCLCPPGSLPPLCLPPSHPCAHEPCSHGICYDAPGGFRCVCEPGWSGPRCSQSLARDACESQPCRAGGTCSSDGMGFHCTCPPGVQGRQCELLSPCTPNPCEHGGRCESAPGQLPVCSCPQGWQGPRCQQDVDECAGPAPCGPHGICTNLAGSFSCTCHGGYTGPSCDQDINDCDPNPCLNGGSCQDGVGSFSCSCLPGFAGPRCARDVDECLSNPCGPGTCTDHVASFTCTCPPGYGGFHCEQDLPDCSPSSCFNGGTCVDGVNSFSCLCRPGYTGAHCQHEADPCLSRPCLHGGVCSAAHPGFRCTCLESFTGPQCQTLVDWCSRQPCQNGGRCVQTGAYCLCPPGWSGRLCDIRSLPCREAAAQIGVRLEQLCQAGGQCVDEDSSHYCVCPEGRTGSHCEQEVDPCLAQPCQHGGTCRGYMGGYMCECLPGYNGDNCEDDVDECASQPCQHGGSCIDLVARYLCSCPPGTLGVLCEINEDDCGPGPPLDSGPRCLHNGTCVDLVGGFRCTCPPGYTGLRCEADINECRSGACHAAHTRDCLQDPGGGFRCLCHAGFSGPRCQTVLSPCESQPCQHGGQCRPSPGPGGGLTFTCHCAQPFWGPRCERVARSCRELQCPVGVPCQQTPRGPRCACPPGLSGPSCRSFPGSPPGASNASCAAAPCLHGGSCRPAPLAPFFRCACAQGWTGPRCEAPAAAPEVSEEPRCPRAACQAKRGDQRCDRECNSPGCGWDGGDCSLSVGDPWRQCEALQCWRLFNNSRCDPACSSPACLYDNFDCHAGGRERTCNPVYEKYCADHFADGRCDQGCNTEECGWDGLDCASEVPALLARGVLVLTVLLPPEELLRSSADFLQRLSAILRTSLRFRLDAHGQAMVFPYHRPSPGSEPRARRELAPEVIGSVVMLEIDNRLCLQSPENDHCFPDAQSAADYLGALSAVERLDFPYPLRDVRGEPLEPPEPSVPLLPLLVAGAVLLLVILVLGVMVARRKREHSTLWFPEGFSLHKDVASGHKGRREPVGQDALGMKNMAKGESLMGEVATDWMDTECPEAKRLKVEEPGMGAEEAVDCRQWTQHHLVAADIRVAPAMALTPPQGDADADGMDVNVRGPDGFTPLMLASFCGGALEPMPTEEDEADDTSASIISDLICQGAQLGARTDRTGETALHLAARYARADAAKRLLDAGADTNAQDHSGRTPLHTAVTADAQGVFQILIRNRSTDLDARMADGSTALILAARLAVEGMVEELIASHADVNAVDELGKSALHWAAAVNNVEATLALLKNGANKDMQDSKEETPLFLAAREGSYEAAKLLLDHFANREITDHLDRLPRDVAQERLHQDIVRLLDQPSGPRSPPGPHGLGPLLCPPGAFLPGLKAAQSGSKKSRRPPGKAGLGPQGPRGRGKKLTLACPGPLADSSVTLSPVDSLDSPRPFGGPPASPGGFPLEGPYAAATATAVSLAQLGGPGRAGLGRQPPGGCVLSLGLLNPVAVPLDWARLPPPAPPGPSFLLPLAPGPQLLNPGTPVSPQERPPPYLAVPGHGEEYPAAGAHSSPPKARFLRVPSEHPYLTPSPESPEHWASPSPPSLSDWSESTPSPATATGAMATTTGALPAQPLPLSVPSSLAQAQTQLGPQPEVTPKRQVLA
Torsin-1A-interacting protein 2 (Homo sapiens), sequence (Q8NFQ8 whole entry, looked up): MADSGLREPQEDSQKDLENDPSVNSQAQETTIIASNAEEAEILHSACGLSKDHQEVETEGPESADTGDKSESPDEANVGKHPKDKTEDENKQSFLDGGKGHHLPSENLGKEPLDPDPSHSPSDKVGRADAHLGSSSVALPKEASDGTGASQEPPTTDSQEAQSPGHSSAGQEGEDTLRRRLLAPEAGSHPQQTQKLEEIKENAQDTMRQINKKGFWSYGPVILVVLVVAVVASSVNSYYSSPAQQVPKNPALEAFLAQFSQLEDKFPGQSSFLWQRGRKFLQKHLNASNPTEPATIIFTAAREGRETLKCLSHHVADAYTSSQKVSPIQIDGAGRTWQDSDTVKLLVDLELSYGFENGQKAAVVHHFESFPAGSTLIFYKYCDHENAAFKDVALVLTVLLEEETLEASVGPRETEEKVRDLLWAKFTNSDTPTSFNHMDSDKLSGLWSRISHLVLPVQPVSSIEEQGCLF

Take `COC(=O)[C@@]1(Cc2ccccc2CN=[N+]=[N-])N=C(c2ccc(OCCCO)cc2)O[C@H]1c1ccccc1`: the composite z-score in [1] was found to be 1.45; in [5], 1.94; in [7], 0.547; in [8], 0.151; in assay [9], 0.107; in assay [10], 0.0209. The z-score was 0.682 (inactive) in assay [2], -2.11 (inactive) in [3], 35.9 (active) in [4] and 0.77 (inactive) in [6].

On to `O=C(CS)NCCCCCCNC(=O)[C@@H]1C[C@@H]2C(=O)NCC(=O)N2[C@@H]1c1ccc(O)cc1`, for which the composite z-score in assay [1] is 0.801; in assay [5], 2.92; in assay [7], -0.0692; in assay [8], -0.728; in assay [9] it was -0.028; in assay [10] it was -0.218. For the same molecule, the z-score in assay [2] was -2.07 (inactive); in [3] it was 0.172 (inactive); in assay [4] it was -0.436 (inactive); in assay [6] it was 0.869 (inactive).

`O=C1C[C@@](C(=O)NCC(F)(F)F)(c2ccc([N+](=O)[O-])cc2)[C@@H](c2ccc(CO)cc2)N1CC12CC3CC(CC(C3)C1)C2`: the composite z-score is 1.55 in assay [1]; 2.05 in [5]; 0.426 in [7]; 1.26 in [8]; 0.614 in assay [9]; 0.751 in assay [10]. The z-score in assay [2] was 0.263 (inactive); in assay [3] it was -1.03 (inactive); in assay [4], 1.77 (inactive); in [6], -0.49 (inactive).

For the molecule `C=CCC(OC(C)=O)[C@@H]1[C@@H](N(Cc2cccc3ccccc23)C(=O)c2cccc3ccccc23)c2cc(OCCCO)ccc2N1C(=O)c1ccc2ccccc2c1` (stereo not given in full), the composite z-score is 0.692 in [1]; 1.65 in [5]; -0.156 in assay [7]; 0.345 in assay [8]; -0.0325 in assay [9]; -0.0967 in assay [10]. For the same molecule, the z-score is -0.55 (inactive) in assay [2], 0.672 (inactive) in assay [3], -1.35 (inactive) in assay [4] and 0.195 (inactive) in [6].

For `COC(=O)[C@@]1(Cc2ccc(F)cc2)[C@H]2c3cc(C(=O)N(C)C)n(Cc4ccc(O)c(OC)c4)c3C[C@H]2CN1C(=O)c1ccccc1`, the composite z-score in assay [1] turned out to be 0.423; in assay [5] it was 2.2; in assay [7] it was 0.0043; in assay [8], 0.718; in assay [9] it was 1.13; in assay [10], 0.0977. Moreover, the z-score in assay [2] was 0.0973 (inactive); in assay [3], -1.2 (inactive); in assay [4], 0.485 (inactive); in assay [6], 1.02 (inactive).

On to `CN1C(=O)C2C=CC(C(O)c3ccc(I)cc3)N(Nc3ccccc3)C2C1=O` (stereo not given), for which the composite z-score is 1.27 in [1]; 2.99 in assay [5]; 0.107 in assay [7]; -0.111 in [8]; 1.09 in [9]; 0.0778 in [10]. In addition, the z-score in assay [2] is -0.228 (inactive); in assay [3], -0.504 (inactive); in [4], 0.768 (inactive); in assay [6], -1.78 (inactive).

Turning to `COc1cc(NN2C(C(O)c3cc(OC)c(OC)c(OC)c3)C=CC3C(=O)N(c4ccccc4)C(=O)C32)cc(OC)c1OC` (stereo not given), the composite z-score in assay [1] worked out at 1.51; in [5], 2.93; in assay [7], 0.688; in [8], 1.34; in assay [9], 1.02; in [10], 0.139. The z-score in assay [2] was 0.613 (inactive); in [3] it was 0.712 (inactive); in assay [4], 0.219 (inactive); in assay [6] it was -1.94 (inactive).

With `CCOC(=O)C[C@H]1[C@H](OC(=O)c2cc3ccccc3oc2=O)[C@@H](NC(=O)c2ccc3ccccc3c2)c2cc(OCCCO)ccc2N1C(=O)Cc1ccc(OC)cc1`, the composite z-score in assay [1] was 0.631; in [5] it was 2.48; in assay [7] it was -0.0359; in [8], 0.405; in [9] it was 0.872; in assay [10], 0.0009. In addition, the z-score in assay [2] is 0.173 (inactive); in assay [3] it was 0.106 (inactive); in assay [4], -1.33 (inactive); in assay [6], -0.436 (inactive).

As to `O=C1NC(=O)C2C1C=CC(C(O)c1ccccn1)N2Nc1ccc(Cl)cc1Cl` (stereo not given), the composite z-score in assay [1] was 0.195; in assay [5] it was 3.35; in assay [7], 0.091; in assay [8] it was -0.291; in assay [9], 0.259; in [10] it was -0.0271. For the same molecule, the z-score in assay [2] is -1.09 (inactive); in assay [3], 0.154 (inactive); in assay [4], -0.458 (inactive); in [6], -0.402 (inactive).

In the case of `COCCOC(=O)N1C(=O)[C@@]2(c3cc(C#CCCO)ccc31)[C@H](C(N)=O)[C@H]1C(=O)O[C@H](c3ccccc3)[C@H](c3ccccc3)N1[C@@H]2c1ccc(OCCO)cc1`, the composite z-score in assay [1] was 1.54; in assay [5], 3.02; in assay [7], -0.161; in assay [8] it was 0.632; in assay [9] it was 0.992; in assay [10], 0.0754. Besides, the z-score in [2] is 1.94 (inactive); in assay [3], 0.63 (inactive); in assay [4] it was 2.82 (inactive); in assay [6], -0.187 (inactive).

With `CCOC(=O)C=Cc1cc(F)ccc1O`, the composite z-score is 0.311 in assay [1]; 0.905 in assay [5]; -0.0446 in [7]; -0.173 in assay [8]; -0.18 in assay [9]; -0.233 in assay [10]. The z-score is -26.6 (active) in assay [2], -15.2 (active) in [3], -1.06 (inactive) in assay [4] and -0.624 (inactive) in assay [6].

Consider `COC(=O)[C@@]1(Cc2ccc(OC)cc2)[C@H]2c3cc(C(=O)N4CCCC4)n(Cc4ccc(OC(F)(F)F)cc4)c3C[C@H]2CN1C(=O)c1ccccc1`, for which the composite z-score was -1.02 in assay [1]; 0.0202 in [5]; 0.412 in assay [7]; -0.442 in assay [8]; 0.75 in assay [9]; 0.343 in assay [10]. The z-score in assay [2] was 0.59 (inactive); in assay [3], 1.74 (inactive); in assay [4], 3.21 (inactive); in assay [6], -0.376 (inactive).

For the molecule `C#C[C@@H](CC)O[Si](C#CCCCC#N)(C(C)C)C(C)C`, the composite z-score was 1.12 in [1]; 2.2 in [5]; -0.0257 in assay [7]; -0.298 in assay [8]; 0.398 in assay [9]; -0.128 in assay [10]. Further, the z-score was -13.2 (active) in [2], -20.1 (active) in [3], -3.15 (inactive) in assay [4] and 0.619 (inactive) in [6].

On to `Nc1cc(Br)ccc1C(=O)O`, for which the composite z-score in assay [1] was 0.409; in assay [5], 0.568; in [7], -0.0664; in assay [8], 0.136; in assay [9], 0.332; in assay [10], -0.0961. Besides, the z-score in [2] was -0.585 (inactive); in [3], -1.64 (inactive); in assay [4], -0.0096 (inactive); in assay [6], -1.2 (inactive).

Consider `CCOC(=O)C1=C[C@@H](C(C)(C)C)N(S(=O)(=O)c2ccc(C)cc2)[C@H]1c1cccc(Cl)c1`, for which the composite z-score turned out to be 1.4 in [1]; 2.81 in assay [5]; 0.195 in assay [7]; 1.04 in assay [8]; 1.08 in assay [9]; 0.301 in [10]. Further, the z-score in [2] was 1.74 (inactive); in assay [3] it was 2.35 (inactive); in assay [4] it was 3.04 (inactive); in [6] it was -0.695 (inactive).
